A selection: hits, their analogues and other compounds. The true share with any hit is near 2.1%.
FUS yeast rescue = qHTS for Suppressors of FUS Proteinopathy: Primary screen using FUS-linked yeast assay; Potency, µM (doses to about 76.6 µM), actives largely listed as activators; S. cerevisiae FUS-expressing, growth rescue, OD600, 24 h; 0.24% of 390,000 active;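 further: plate controls were DMSO vehicle for no effect and reference control for full effect; nearly all actives have a fitted effect of over 55% in size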
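Restored growth of FUS-toxic S. cerevisiae, read as 600 nm absorbance after 24 h at 30C in galactose medium (starting OD 0.005). Controls CP55940 and DMSO.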
TDP-43 yeast inh = qHTS of TDP-43 Inhibitors; Potency, µM (doses to about 46.1 µM), for inactives: at the highest dose growth rescue (activation), actives largely listed as activators; TDP-43 expressing yeast growth rescue, BacTiter-Glo, 24 h; AID 652104, 2013; 1.8% of 410,000 active; further: % of control where 0% means no effect; nearly all actives have a fitted effect of over 50% in size
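In this qHTS, compounds that restore growth of yeast expressing TDP-43 appear as activators. Cells (OD600=0.02, galactose medium, raffinose-pregrown) are incubated with compound 24 hr at 30 deg C and growth is quantified by BacTiter-Glo.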
Abeta yeast res = qHTS for compounds that reverse cellular toxicity of Amyloid beta (A-beta) peptide in yeast: Primary Screen | yeast expressing A-beta42, growth rescue, OD600, 48 h; response scale: 0% DMSO, 100% iron-clioquinol control | Potency, µM (doses to about 46.1 µM), actives largely listed as activators | 0.063% of 410,000 active | AID 1347071, 2019; further: nearly all actives have a fitted effect of over 55% in size
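Yeast growth medium received pinned compounds, then yeast cells expressing toxic A-beta were added; plates incubated at 30 C for 48 hr. Growth read as absorbance at 600 nm, normalized to DMSO and equimolar FeCl3 plus clioquinol controls.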
aSyn yeast inh = qHTS of alpha-syn Inhibitors. Yeast expressing alpha-synuclein, growth rescue, BacTiter-Glo, 24 h. 0.14% of 370,000 active. AID 652106, 2013. Potency, µM (doses to about 46.1 µM), inactives show at the top dose growth rescue (activation), actives largely listed as activators; further: % of control where 0% means no effect; nearly all actives have a fitted effect of over 65% in size
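Readout is rescue of growth in alpha-synuclein-expressing yeast, so inhibitors of toxicity appear as activators. Growth after 24 hr at 30 deg C in galactose medium is quantified by luminescence.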
The depositor's hits bear a star; i = inactive; ? = inconclusive; . = no result given; [ ] = another dose, or the depositor's remark. The call rests on the fitted dose curve; in most records, active means well fitted curve in the direction sought with a large enough effect; inconclusive means small, poorly fitted or top-dose-only effect, or another doubt; inactive means no such curve, though single readings can be large; an effect the other way counts as inactive or inconclusive. Potency means the concentration at half of the fitted maximal effect.

SMILES | FUS yeast rescue | TDP-43 yeast inh | Abeta yeast res | aSyn yeast inh
Cc1ccc(C)c(CNC(=O)c2sc3ncnc(N(C)C4CCCCC4)c3c2C)c1 | i | 22.4µM* | i | .
CSc1cccc(NC(=O)CN(C)S(=O)(=O)c2ccc3c(c2)CCCN3C(C)=O)c1 | i | 3.1% | i | .
S=C(NCc1ccccc1)NCc1ccccc1Cl | i | ? | 12.6µM* | 0.4%
CCO[C@H]1OC(C(=O)Nc2ccccc2)=C[C@@H](c2ccc(C(F)(F)F)cc2)[C@@H]1CCCO | i | 35.5µM* | i | ?
COc1ccc(NC(=O)COc2ccccc2)cc1Cl | i | 11.2µM* | i | -7.6%
Cc1ccc2oc(=O)c3cc(C(=O)N(Cc4ccccc4)C(C)C)sc3c2c1 | i | 10.0% | i | .
Cc1ccnc(NS(=O)(=O)c2ccc(NC(=O)Cc3cccs3)cc2)n1 | ? | 13.5% | i | 3.6%
CC(OC(=O)c1cc(-c2cccnc2)nc2ccccc12)C(=O)Nc1ccc2ccccc2c1 (stereo not drawn) | 5.62µM* | -6.5% | i | 8.9%
COc1ccc(S(=O)(=O)N2CCN(c3nc(-c4ccccc4)nc4ccccc34)CC2)cc1 | . | . | . | 0.9%
Fc1cccc(Cl)c1CSc1nnc(CNc2ccccc2)o1 | i | 17.8µM* | i | ?
CN(CC(=O)Nc1ccccc1)CC(=O)Nc1ccccc1Cl | i | 19.1% | i | 10.2%
O=C(N/N=C\c1cccc([N+](=O)[O-])c1O)C1COc2ccccc2O1 (stereo not drawn) | i | 11.2µM* | i | 6.31µM*
COc1ccc(OC)c(/C=C(\C#N)c2nc(-c3ccc(F)cc3)cs2)c1 | i | 19.3% | i | .
O=C(NCCc1ccccc1)c1ccc2nc(N3CCOCC3)sc2c1 | i | ? | i | 0.1%
COCCCN1C(=O)[C@H](CC(=O)NCc2ccc(C)o2)[C@]2(C(=O)OC)CCCCC=C12 | i | . | . | .
Oc1ccc(C[C@@H]2CNC(=S)N2CCc2cc(C(F)(F)F)cc(C(F)(F)F)c2)cc1 | i | 36.5% | i | -0.2%
CC(=O)c1ccc(NC(=O)Cn2nc(C(F)(F)F)c3c2CCCC3)cc1 | i | 26.4% | i | .
CCn1ncc(Br)c1C(=O)Nc1ccccc1C(=O)OC | i | 14.1µM* | i | -7.1%
COc1ccc(Cl)c2sc(NC(=O)C3=COCCO3)nc12 | i | -10.9% | i | -0.8%
COc1ccc([C@H]2CC(=O)C=C(c3ccccc3OC)C2)cc1OC | i | 20µM* | i | 8.6%
CN(C(=O)CSc1nc(-c2ccccc2)no1)c1ccc(F)cc1 | i | ? | i | .
CC12CC3CC(C)(C1)CC(Nc1nc(N4CCOCC4)nc4ccccc14)(C3)C2 | i | 20µM* | i | 8.7%
COc1cc(OC)c(-c2nn3c(-c4cc(C)[nH]n4)nnc3s2)cc1OC | . | . | . | -0.7%
Cc1nn(C)c(Nc2ccc(Br)cc2)c1Br | i | 17.8µM* | ? | ?
CC(/C=N/n1c(-c2ccco2)n[nH]c1=S)=C\c1ccccc1 | i | 17.8µM* | i | 9.5%
SMILES | FUS yeast rescue | TDP-43 yeast inh | Abeta yeast res | aSyn yeast inh
COCCn1c(SCc2cccc([N+](=O)[O-])c2)nc2ccccc2c1=O | i | 17.8µM* | i | 2.2%
COc1ccc(/C=C/c2c([N+](=O)[O-])c(=O)n(C)c(=O)n2C)cc1OC | i | -14.3% | i | -8.6%
Cc1ccc(-n2cc(C(=O)c3cc(Cl)ccc3O)cc(C#N)c2=O)cc1 | . | 14.1µM* | i | 0.4%
Cc1nc2ccccc2c(=O)n1NC(=O)c1ccc(C(C)(C)C)cc1 | i | 15.5% | i | -8.8%
COc1cccc(C2=CC(c3ccccc3F)n3ncc(C(=O)Nc4ccc(F)cc4)c3N2)c1 (stereo not drawn) | i | 22.4µM* | i | .
Cc1cccc(N2CCN(C(=O)c3ccc4[nH]c(C)c(C)c4c3)CC2)c1C | i | 10.4% | i | 11.5%
Fc1ccc(NCc2nnc(SCc3ccccc3)o2)cc1 | i | ? | i | 4.5%
C/C(=N\NC(=S)NCc1ccccc1)c1ccc(C(C)(C)C)cc1 | . | 25.4% | ? | 9.1%
S=C(NCc1ccccc1)NCc1cccc(Cl)c1 | i | 29.2% | 14.1µM* | 2.6%
c1ccc(Cn2c(SCc3nc4ccccc4s3)nnc2-c2ccco2)cc1 | ? | 14.1µM* | i | 4.2%
Cn1c(=O)cc(SCC(=O)NCc2ccc(F)cc2)c2cc(Cl)ccc21 | i | -3.8% | i | .
O=C(Nc1nnc(-c2ccc(F)cc2)o1)c1cc(Cl)sc1Cl | . | ? | i | ?
Cc1ccc2onc(CC(=O)N3CCN(c4ccccc4F)CC3)c2c1 | i | ? | i | .
Cn1cnc2c(NCc3ccccc3)nc(Cl)nc21 | . | . | . | -1.0%
C=CCn1c(C)cc(C(=O)CSc2nnc(Cc3ccccc3)o2)c1C | i | 2.51µM* | ? | 2.5%
O=C(NCC1CCCO1)C(c1ccc(F)cc1)N(CC1CCCO1)C(=O)c1ccc(-c2ccccc2)[nH]1 (stereo not drawn) | i | 7.0% | i | -9.4%
O=C1c2ccccc2C(=O)c2c1oc(C(F)(F)F)c2C(=O)c1ccccc1 | . | 3.55µM* | i | -48.7%
O=C(Nc1ccc(-c2csc(Nc3cccc(C(F)(F)F)c3)n2)cc1)c1ccccc1 | i | 19.8% | i | -9.7%
COc1cc2c(O)c3c(c(-c4ccc5c(c4)OCO5)c2cc1OC)C(=O)OC3 | 8.91µM* | -17.1% | i | -9.8%
CC(=O)c1ccc(NC(=O)c2sc(-n3nc(C)c(Cc4ccccc4)c3C)nc2C)cc1 | i | 13.7% | i | .
Cc1ccc(NCc2cccn2-c2nnc(N3CCC(C(=O)NCCC(C)C)CC3)s2)cc1 | ? | 7.7% | i | .
CC(C)c1ccc(NC(=O)COc2ccccc2)cc1 | i | 10µM* | i | -6.6%
Cc1cccc(NS(=O)(=O)c2ccc(C(=O)N3CCN(c4ccccc4O)CC3)cc2)c1C | 31.6µM* | 15.0% | i | -0.2%
COc1cc(C(O)c2nc(/C=C/c3ccccc3)cs2)ccc1F (stereo not drawn) | i | 22.4µM* | i | 3.8%
CC(C)(C)c1ccc(C2NC(=O)c3n[nH]c(-c4cccs4)c32)cc1 (stereo not drawn) | i | ? | i | .
Cc1ccc(N2C(S)=C(C#N)C(=O)NC23CCCCC3)cc1 | . | 22.4µM* | i | 0.9%
COc1ccc(-c2nc3scc(CCNC(=O)c4cc(OC)cc(OC)c4)n3n2)cc1 | i | ? | i | .
COc1cc(CNC(=O)c2cc(-c3cc(F)ccc3OC(C)C)n[nH]2)cc(OC)c1 | i | ? | i | -0.6%
CCOc1ccccc1NC(=O)CSc1ncc(S(=O)(=O)c2ccc(C)c(C)c2)c(N)n1 | 31.6µM* | 16.9% | i | .
Cc1ccc(C)c(N2CCN(C(=O)c3ccc4nc(N5CCOCC5)sc4c3)CC2)c1 | ? | 12.6µM* | i | 3.8%

Source: PubChem BioAssay (National Center for Advancing Translational Sciences (NCATS))
